Only some compounds are listed: those with a hit (about 31% of all), similar ones and a draw of the others.
CYP2C9 act: activators of human CYP2C9 | P11712 | recombinant CYP2C9, luciferin-H conversion, luminescence; active compounds read high; factor 1 = untreated enzyme, 0 = blocked | activation factor at 5 µM | 96,000 tested, 1.4% active;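 active means activation factor of 2 or more for CYP2C9 at a 5 µM dose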
CYP2C19 inh: inhibitors of human CYP2C19. P33261. 96,000 tested, 21% active. CYP2C19 Supersomes, luciferin-H EGE luminescence, 30 min. AID 778. inhibition, % at 5 µM;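 active means CYP2C19 inhibition above a set limit at 5 µM in the primary screen, cut at about 50% in these data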
Target sequence (P33261 whole entry, looked up): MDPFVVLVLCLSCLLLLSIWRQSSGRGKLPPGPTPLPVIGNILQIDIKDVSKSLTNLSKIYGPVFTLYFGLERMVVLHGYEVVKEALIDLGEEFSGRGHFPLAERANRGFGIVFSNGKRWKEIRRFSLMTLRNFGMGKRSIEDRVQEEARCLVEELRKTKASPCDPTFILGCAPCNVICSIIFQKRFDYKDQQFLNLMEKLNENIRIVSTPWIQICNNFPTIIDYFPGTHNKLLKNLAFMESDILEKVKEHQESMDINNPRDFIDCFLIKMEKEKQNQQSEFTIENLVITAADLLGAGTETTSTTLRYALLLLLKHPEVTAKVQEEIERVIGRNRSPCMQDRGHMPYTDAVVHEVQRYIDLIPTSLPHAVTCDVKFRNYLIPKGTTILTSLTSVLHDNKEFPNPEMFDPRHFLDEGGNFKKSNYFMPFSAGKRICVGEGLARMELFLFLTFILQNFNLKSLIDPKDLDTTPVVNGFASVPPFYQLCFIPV
CYP2C19 activ: increases human CYP2C19 enzyme activity. recombinant CYP2C19, luciferin-H EGE luminescence; active compounds read high; 0 = fully inhibited enzyme, 1 = untreated enzyme. activation factor at 5 µM. 96,000 tested, under 10 active;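 active means activation factor of at least 2 at 5 µM in the primary screen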
CYP2C9 inhib: blocks human cytochrome P450 2C9 | CYP2C9 Supersomes, luciferin-H conversion, luminescence | 96,000 tested, 20% active | AID 777 | inhibition, % at 5 µM;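 active means blocking of liver enzyme CYP2C9 beyond about 50% at 5 µM, limit read from the data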
A number is an active result; 0 = inactive.

SMILES	CYP2C9 act	CYP2C19 inh	CYP2C19 activ	CYP2C9 inhib
CCOC(=O)N1CCN(C(=O)Cn2cc3c(n2)CCCC3)CC1	0	0	0	0
CCOc1ccccc1N(CC(=O)Nc1ccc(S(=O)(=O)N2CCOCC2)cc1)S(=O)(=O)c1ccccc1	0	0	0	0
Cc1ccc(N2CC(C(=O)Nc3ccc4c(c3)OCCO4)CC2=O)cc1 (stereo unspecified)	0	0	0	0
Cc1cc(C)c(OCC(=O)Nc2cccc(NC(=O)c3ccco3)c2)c(Br)c1	0	96	0	74
COc1cc(CO)cc(Br)c1OCC(=O)N1CCCCC1	2.2	0	0	0
O=C(NC(=S)NCCc1ccccc1)c1ccccc1	0	0	0	0
COc1ccc(NS(=O)(=O)Cc2ccccc2Cl)cn1	0	64	0	0
CCSc1nc2c(c(=O)[nH]1)C(c1cccnc1)C(C(=O)OC)=C(C)N2 (stereo unspecified)	0	0	0	0
COCCNC(=O)CS(=O)Cc1nc(-c2ccc(Cl)cc2)oc1C (stereo unspecified)	0	0	0	0
O=C(NNC(=O)C1CC(c2cccnc2)=NO1)Nc1cccc(F)c1 (stereo unspecified)	0	0	0	0
CCCCn1c(SCC(=O)N2CCCC2)nnc1-c1ccccc1	0	52	0	0
CC(=O)OCCCN1C(=O)c2ccc(Br)cc2C1=O	0	57	0	0
COCCn1c(C)cc(C(=O)COc2nc3ccccc3nc2C)c1C	0	0	0	0
Cc1ccc(CNC(=O)C2CCC(=O)N2C2CCCCC2)cc1 (stereo unspecified)	0	0	0	0
COc1ccc2[nH]c(=O)c(CN(C(C)=O)c3cccc(C)c3)cc2c1	0	0	0	0
COc1ccccc1-c1c(C)nn2c(N3CCCCCC3)cc(C)nc12	0	0	0	0
O=C(Cc1ccccc1)Nc1ccc(N2CCCC2)cc1	0	0	0	0
CC1CCN(CCCNC(=O)c2cn(C)c3ccc(S(=O)(=O)N4CCCC4)cc3c2=O)CC1	0	0	0	0
CCN1CCCc2cc(CN(CCN3CCOCC3)C(=O)Nc3ccc(C)c(C)c3)ccc21	0	57	0	0
CCOc1ccc(-c2cc(N)n(S(=O)(=O)c3ccc(OC)c(OC)c3)n2)cc1	0	0	0	0
COCCNC(=O)C(c1ccc(F)cc1)N(Cc1ccco1)C(=O)CCC(=O)Nc1nccs1 (stereo unspecified)	0	53	0	0
CCOC(=O)c1cnc2c(C)cccc2c1NCCc1ccc(OC)c(OC)c1	0	97	0	90
CCC(=O)Nc1cccc(NC(=O)c2cccc([N+](=O)[O-])c2)c1	0	0	0	0
Cc1cccc(NC(=O)C2CC(=O)OC23CCCCC3)c1 (stereo unspecified)	0	76.5	0	0
CCc1c(C(=O)N2CCN(c3ccccc3F)CC2)[nH]c(C)c1C(C)=O	0	0	0	0
SMILES	CYP2C9 act	CYP2C19 inh	CYP2C19 activ	CYP2C9 inhib
O=C(CCn1cnc2ccccc2c1=O)Nc1ccc(S(=O)(=O)N2CCCCC2)cc1	0	0	0	0
CCc1ccc(CCC(=O)Nc2ccccc2C(=O)O)o1	0	0	0	52
Cc1noc(C)c1CSc1nc2sc(C)c(C)c2c(=O)n1-c1ccccc1	0	0	0	50
COC(=O)c1cc2oc(C)cc2n1CC(=O)N(C)c1ccccc1	0	64	0	0
COc1ccc(NC(NC(=O)c2ccc(OC)cc2)C(Cl)(Cl)Cl)cc1 (stereo unspecified)	0	66	0	84
C=CCn1c(CSc2nc3ccccc3s2)nnc1SCC(=O)OCC	0	77.2	0	0
COc1ccc(S(=O)(=O)N[C@@H](CC(C)C)C(=O)O)cc1	0	0	0	0
COc1cccc(C(=O)c2c[nH]c(C(=O)NCc3cccs3)c2)c1	0	0	0	0
Cc1ccc2c(c1)C1CCCC3C1N2CC(=O)N3Cc1ccccc1 (stereo unspecified)	0	99	0	100
COCCNC(=O)CN(C(=O)CCC(=O)Nc1cc(C)on1)c1cccc(C)c1C	0	57	0	0
CCS(=O)(=O)N1CCC(C(=O)NCCCN2CCCC2)CC1	0	0	0	0
CCOC(=O)c1c(-c2ccccc2Cl)cn2ccccc12	0	73.1	0	78.3
COc1cc(/C=C2\SC(c3ccc(C)cc3)=NC2=O)cc(OC)c1OC	0	0	0	63
CC(C)OC(=O)CN1C(=O)C(C)(C)Oc2ccc(C(=O)NC(C)(C)C)cc21	0	0	0	73
O=C(COc1ccccc1)Nc1ccc(S(=O)(=O)N2CCCC2)cc1	0	0	0	0
Cc1ccc(N=c2oc3cc(O)ccc3cc2C(N)=O)cc1	0	0	0	65.9
